Among the data in PubChem BioAssay AID940 (Emory University Molecular Libraries Screening Center, 2007) are induction values, retold here.

The whole screen tested about 260,000 compounds, of which about 2,200 (0.85%) were called active. Many of the other results were omitted from the sample, so actives are more common in it than they were. A number with no mark means an inactive call.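 Rule for the calls: active = compounds whose cAMP rise, as percent of the full-agonist control response, exceeds 60; inactive = the rest.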

Prostaglandin E2 receptor EP2 subtype (Homo sapiens), sequence (P43116 whole entry, looked up): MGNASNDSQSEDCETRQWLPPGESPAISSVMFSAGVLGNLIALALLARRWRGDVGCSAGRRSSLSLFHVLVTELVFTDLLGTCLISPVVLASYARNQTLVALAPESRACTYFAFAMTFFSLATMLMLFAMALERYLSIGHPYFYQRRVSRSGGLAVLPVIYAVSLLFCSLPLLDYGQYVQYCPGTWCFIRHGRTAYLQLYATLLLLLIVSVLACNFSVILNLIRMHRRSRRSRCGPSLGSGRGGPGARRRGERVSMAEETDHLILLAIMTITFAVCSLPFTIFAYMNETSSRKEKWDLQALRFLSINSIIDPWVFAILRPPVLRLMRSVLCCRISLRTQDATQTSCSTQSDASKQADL

This experiment has as its target Prostaglandin E2 receptor EP2 subtype (Homo sapiens) (UniProt P43116). The experiment can be described thus: EP2 receptor modulators, cAMP readout, primary screen, cell-based, HTRF cAMP, PGE2 stimulation (AID 940).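 Note: rat C6 glioma line stably carrying human EP2 under a CMV promoter; the protocol text gives 20 µM as final concentration; 100% = response of wells given 1 µM PGE2.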 The settings on record: EP2-expressing cells, cAMP HTRF FRET, PGE2 co-stimulation; at 25 µM; stronger effect = higher value.
In the case of `CCC(c1nnnn1C1CCCC1)N(Cc1cccs1)Cc1cc2ccc(C)c(C)c2[nH]c1=O` (stereo not drawn), the induction was 49%.

`CCC(C)OC(=O)C(C)n1cnc2sc(C(=O)Nc3ccccc3OC)c(C)c2c1=O` (stereo not drawn): the induction was -16.1%.

Take `CCOc1ccc(/C=N/NC(=O)CSc2ccccn2)cc1O`: the induction was 65.8% (active).

In the case of `Cc1ccc(NC(=O)CSc2nnnn2-c2ccc3c(c2)OCO3)cc1`, the induction was -41.6%.

On to `Cc1ccc(N(C(=O)Cn2nnc3ccccc32)C(C(=O)NC2CCCC2)c2ccsc2)cc1` (stereo not drawn), for which the induction is 20.6%.

Consider `C/C=N/N(c1ccccc1)c1ccccc1`, for which the induction is 64.5% (active).

Turning to `CCCn1cnc2sc(C)c(-c3ccc(Cl)cc3)c2c1=O`, the induction is 36.5%.

As to `O=c1[nH]c2ccc(S(=O)(=O)N3CCCC(c4ccccc4)C3)cc2[nH]1` (stereo not drawn), the induction is -114%.

As for `COc1ccc(C)c(Cn2c(-c3nonc3N)nc3ccccc32)c1`, the induction was 69% (active).

As to `c1ccc(C(c2ccccc2)N2CCN(Cc3nnnn3C3CCCCC3)CC2)cc1`, the induction was 56.5%.

Take `CN1CC(c2ccccc2)C2(CCN(Cc3ccccc3)CC2)C1` (stereo not drawn): the induction is -9.74%.

On to `CCCOc1ccc(C2C(C(=O)Nc3ccccc3OC)=C(C)Nc3ncnn32)cc1` (stereo not drawn), for which the induction was 2.41%.

With `NNC(=O)COc1ccc(C2SCCS2)cc1`, the induction is -9.97%.

Take `COc1cc(-c2nc3cnccn3c2NCC2CCCO2)ccc1O` (stereo not drawn): the induction was -29.6%.

Take `COc1ccc(N=Nc2ccc(O)c(P(=O)(c3ccccc3)c3ccccc3)c2)cc1`: the induction is 25.3%.

Consider `CSc1nc2nc(-c3cccc(C(F)(F)F)c3)ccn2n1`, for which the induction is 27.7%.

In the case of `Cc1ccc(Nc2ccc(C(N)=O)cc2[N+](=O)[O-])cc1`, the induction was -57.7%.

`Cc1ccc2[nH]c(=O)c(C(c3nnnn3Cc3ccc(F)cc3)N3CCCC3)cc2c1` (stereo not drawn): the induction is -4.96%.

As to `Cc1cc(-c2cnc(C)nc2C2CCN(C(=O)Cc3ccc(C)s3)CC2)on1`, the induction is -15.1%.

`Cn1c(=O)sc2cc(S(=O)(=O)NC3(c4ccccc4F)CC3)ccc21`: the induction was -176%.

Turning to `COc1ccc(NCc2nnc(SCC(=O)Nc3ccc(C)cc3)n2C)cc1`, the induction is 8.87%.

In the case of `N#Cc1c(-c2ccc(F)cc2)cc(C2CC2)nc1SCC(=O)c1cccs1`, the induction is 63% (active).

Take `CC(=O)C1CC(CC(=O)N[C@H](Cn2nnc3ccccc32)C(C)C)C1(C)C` (stereo partly drawn): the induction was -25.1%.

Regarding `COc1cc(/C=C/C(=O)N2c3ccccc3Sc3ccc(C(F)(F)F)cc32)cc(OC)c1OC`, the induction is 4.97%.

For `O=c1c2ccccc2c(-c2ccccc2)nn1Cc1ccccc1`, the induction is 66.7% (active).

Consider `O=C(NCc1nc(-c2cccnc2)n[nH]1)C(c1ccccc1)C1CCCCC1` (stereo not drawn), for which the induction is 24.6%.

In the case of `CCOC(=O)c1c(-c2cccc(N)c2)cn2ccccc12`, the induction is -32.9%.

`O=C(Nc1ccccc1N1CCN(c2ccccc2)CC1)c1cccc(F)c1`: the induction was 48.5%.

On to `CCN1c2ncccc2C(=O)NC12CCN(C(=O)c1cccc3c1C(=O)N(C)C3)CC2`, for which the induction is -5.04%.

With `CCc1ncc(CNC2(c3ccc(Cl)cc3)CCC2)cn1`, the induction is -47%.

Regarding `CC(C)(C)NC(=O)C(=O)NN=C1CCCCCCC1`, the induction is 27.3%.

Consider `O=C(CSc1nnc(-c2ccccc2)o1)N1CCOCC1`, for which the induction was 1.42%.

`CCn1c(COc2ccc(Br)cc2)nnc1SCC(=O)NCc1ccccc1`: the induction was 19.8%.

For the compound `COc1ccc(C)cc1N(CC(=O)NC1CCCC1)C(=O)c1snc(C(N)=O)c1N`, the induction was -63.9%.

Regarding `CCCC(NC(=O)c1cnc(SC)nc1)c1cccs1` (stereo not drawn), the induction is -29.9%.

Take `COC(=O)[C@H]1CCc2ccccc2N1C(=O)C1CCC1`: the induction is -15.3%.

On to `O=C(N1CCC(n2nnc3ccccc3c2=O)CC1)C1(c2ccccc2)CCCC1`, for which the induction is -7.6%.

On to `CSc1ccccc1C(=O)Nc1cccc(C(C)=O)c1`, for which the induction is 10.1%.

Turning to `CCn1c(=O)oc2cc(S(=O)(=O)N3CCCN(C(C)=O)CC3)ccc21`, the induction was -12.2%.

As for `COc1cccc(C2(NC(=O)c3cccc(N4CCCCS4(=O)=O)c3)CCCC2)c1`, the induction is -5.04%.

As for `Cc1cc(C)c2[nH]c(=O)c(CN(Cc3ccco3)C(c3nnnn3C3CCCCC3)C(C)C)cc2c1` (stereo not drawn), the induction is 25.3%.

As to `COc1cc(OC)c(NC(=O)c2ccc(Br)o2)cc1Cl`, the induction is -17.9%.

As to `O=C(/C=C/c1ccccc1)N/C(=C/c1ccccc1)C(=O)Nc1ccccc1O`, the induction is -4.9%.

On to `CCc1ccc2[nH]c(=O)c(CN(Cc3ccc(F)cc3)Cc3nnnn3C(C)(C)C)cc2c1`, for which the induction was 62.5% (active).

Consider `COCCCn1c(SCC(=O)Nc2cc(Cl)ccc2OC)nc2sc3c(c2c1=O)CCC3`, for which the induction was -5.26%.

`Cc1occc1-c1nn(C2CCN(S(=O)(=O)N(C)C)CC2)c(=O)o1`: the induction is -53%.

Regarding `COc1cccc(-c2cnc(OC(C)(C)C)nc2OC(C)(C)C)c1`, the induction was 62% (active).

Consider `Cc1nc2ccccc2c(-c2ccccc2)c1C(=O)c1ccccc1`, for which the induction was 94.7% (active).

Turning to `CC1CCN(c2nc3c(c(=O)[nH]2)CCN(Cc2c(O)ccc4ccccc24)C3)CC1`, the induction is -22.9%.

With `COc1cc(C2C(C#N)=C(N)Oc3c2c(C)nn3-c2ccccc2)ccc1OCC#N` (stereo not drawn), the induction is -22.9%.

Consider `CCn1c(SCC(=O)Nc2cc(Cl)ccc2Cl)nc2sc(C)c(C)c2c1=O`, for which the induction is 8.59%.

For the compound `CNc1ncnc2c1ncn2[C@@H]1O[C@H](CO)[C@H](O)C1O` (stereo partly drawn), the induction was 15.2%.

As to `O=c1cc(N2CCCCC2)c(-c2ccccc2)nn1Cc1cccc(F)c1`, the induction is 90% (active).

Turning to `CCCCCCn1c(SCC(=O)c2ccccc2)nc2c1c(=O)[nH]c(=O)n2C`, the induction was -0.64%.

For the compound `C=CCNc1nc(-c2sc(NC(=O)c3ccccc3)nc2C)cs1`, the induction is -131%.

As for `Cc1cc(-c2cccs2)nc(-n2cccc2)n1`, the induction is 62.7% (active).

As for `Cc1cc2nc(C(F)(F)F)cc(-c3cccs3)n2n1`, the induction was 19.1%.

For the compound `COc1ccccc1-c1ocnc1C(=O)Nc1ccc(N2CCC(C)CC2)c(C(N)=O)c1`, the induction is -7.54%.

Consider `Cc1nn(CC(=O)NC2CCCC2)c(=O)c2cc3sccc3n12`, for which the induction is 1.55%.

Regarding `CCC(C)NC(=O)CSc1nc2cc3c(cc2cc1C#N)OCCO3` (stereo not drawn), the induction is 33.9%.

With `CCn1c(C)nnc1SCC(=O)Nc1ccc(Br)cc1`, the induction was -1.86%.

With `Cc1cc2c(s1)c1cnn(CC(=O)NC(C)C)c(=O)c1n2C`, the induction was -39.8%.

For the compound `CS(=O)(=O)N1CCCc2cc(C(O)CN3CCN(c4cnccn4)CC3)ccc21` (stereo not drawn), the induction is -3.55%.

For `CCOC(=O)N1CCN(CC(=O)Nc2cc(C)nn2-c2nc3ccccc3s2)CC1`, the induction was 32.4%.

As for `COc1ccccc1NC(=O)COc1ccc(/C=C/C2=CCN(C)CC2)cc1OC`, the induction was -73.1%.

For `c1cncc(-c2nnc3n2C2(CCCCC2)Cc2ccccc2-3)c1`, the induction was 16.9%.

Take `Cn1c(=O)c2c(nc(N3CCN(c4ccccc4)CC3)n2CCC#N)n(C)c1=O`: the induction is -28.3%.

On to `COC(=O)CSc1nnc(CSc2nc(C)cc(C)n2)n1-c1ccc(C)cc1`, for which the induction was -20.7%.

For the compound `CCN1CCN(C(=O)[C@H]2C[C@@H](c3ccc(OC)c(OC)c3)NS(=O)(=O)N2C)CC1`, the induction is -8.26%.

On to `Cc1cc(C#N)c(SCC(N)=O)nc1-c1ccc(F)cc1`, for which the induction is 65.8% (active).

On to `O=C(CCn1c(SCC(=O)c2ccccc2)nc2ccccc2c1=O)NCc1ccc(F)cc1`, for which the induction is 11.2%.

In the case of `COC(=O)[C@H]1CCc2ccccc2N1C(=O)c1ccccc1F`, the induction was 8.05%.

For `CCC(C)c1ccc(O)c(/C=N/O)c1` (stereo not drawn), the induction is 4.26%.

With `CCOC(=O)C1CCN(C(=O)Nc2c[nH]c3ccc(OC)nc3c2=O)CC1`, the induction was -39.3%.

For `Cc1ccc(C2(O)CCN(Cc3cccc(OCc4ccccn4)c3)CC2)cc1`, the induction was -1.87%.

With `CCCCOc1ccc(-c2nnc(-c3ccco3)o2)cc1`, the induction was 66.9% (active).

In the case of `Cc1cc(C)c2cc(C(c3nnnn3C(C)(C)C)N3CCCc4ccccc43)c(=O)[nH]c2c1` (stereo not drawn), the induction is 26.2%.

On to `CCOC(=O)C(C)NC(=O)c1cc2ccc(F)cc2[nH]1` (stereo not drawn), for which the induction is -92.7%.

Take `Cc1cccc2cc(CN(Cc3ccc4c(c3)OCO4)Cc3nnnn3C3CCCC3)c(=O)[nH]c12`: the induction is 42.4%.

As for `O=C(Cn1nc(-c2ccncc2)oc1=O)N1CCCCC1`, the induction was -10.9%.

With `Oc1ccc(/C=N/N(Cc2ccccc2)c2ccccc2)cc1`, the induction was 67.5% (active).

For `O=C(Nc1nnc(SCC(=O)N2CCCCC2)s1)c1ccco1`, the induction was -9.97%.

In the case of `Cc1cnc(C(=O)NC(C)c2nc(-c3ccncc3)n[nH]2)cn1` (stereo not drawn), the induction was -35.1%.

With `O=c1c2ccccc2c(-c2ccc(Br)cc2)nn1Cc1ccccc1`, the induction is 71.6% (active).

Turning to `COc1ccccc1NC(=O)Cn1nc(C)n2c(cc3occc32)c1=O`, the induction was -27.1%.

Regarding `Cc1ccccc1-c1n[nH]c(=S)n1C`, the induction was 25.6%.

With `COc1ccc(OC)c(C(=O)CSc2ncnc3c2cnn3-c2ccccc2C)c1`, the induction was 44.3%.

For `Cc1ccc(Nc2cc(C)nc3c(C)ccc([N+](=O)[O-])c23)cc1`, the induction is 66.4% (active).

As to `CCOC(=O)CC(=O)CSc1nc(-c2ccccc2)cc(-c2ccc(Cl)cc2)c1C#N`, the induction is 9.52%.

For `NC(=O)CNC(=O)C1CCCN(c2ncccn2)C1` (stereo not drawn), the induction is 14.7%.

For the compound `O=c1oc2ccccc2n1CCCOc1cccc2ccccc12`, the induction was 74.5% (active).

As to `CNC(=S)N(Cc1ccccc1)Cc1cc2cccc(C)c2[nH]c1=O`, the induction is -48.1%.

On to `COc1ccccc1NC(=S)N(Cc1cc2c(C)cc(C)cc2[nH]c1=O)C1CCCC1`, for which the induction is 3.07%.

As for `CCOC(=O)C1=C(CN2CCc3ccccc32)NC(=O)NC1c1ccc(Cl)cc1` (stereo not drawn), the induction was 68.2% (active).

Turning to `CCOC(=O)c1c(-c2ccc(C)cc2C)csc1NC(=O)CSc1nnnn1C`, the induction is 63.5% (active).

Take `O=C(COC(=O)c1ccccn1)Nc1cccc2ccccc12`: the induction is -6.19%.

In the case of `COc1cc(C)c(-c2csc(NC(=O)C3(C)CCCO3)n2)cc1C` (stereo not drawn), the induction was -62.2%.

`O=C(COc1ccc(Cl)cc1)Nc1ccccc1CO`: the induction was -10.2%.
